ADAM17 inh: ADAM17 inhibitors, primary screen, biochemical, QFRET. 0.83% of 370,000 active. Disintegrin and metalloproteinase domain-containing protein 17 (Homo sapiens), P78536. recombinant ADAM17, EDANS/DABCYL FRET peptide cleavage. inhibition, % at 6.95 µM;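 active = inhibition above the mean of compounds lying between control limits plus 3 SD, set per campaign, cut at about 8.5% in these data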
Target sequence (P78536 215-824 limits assumed): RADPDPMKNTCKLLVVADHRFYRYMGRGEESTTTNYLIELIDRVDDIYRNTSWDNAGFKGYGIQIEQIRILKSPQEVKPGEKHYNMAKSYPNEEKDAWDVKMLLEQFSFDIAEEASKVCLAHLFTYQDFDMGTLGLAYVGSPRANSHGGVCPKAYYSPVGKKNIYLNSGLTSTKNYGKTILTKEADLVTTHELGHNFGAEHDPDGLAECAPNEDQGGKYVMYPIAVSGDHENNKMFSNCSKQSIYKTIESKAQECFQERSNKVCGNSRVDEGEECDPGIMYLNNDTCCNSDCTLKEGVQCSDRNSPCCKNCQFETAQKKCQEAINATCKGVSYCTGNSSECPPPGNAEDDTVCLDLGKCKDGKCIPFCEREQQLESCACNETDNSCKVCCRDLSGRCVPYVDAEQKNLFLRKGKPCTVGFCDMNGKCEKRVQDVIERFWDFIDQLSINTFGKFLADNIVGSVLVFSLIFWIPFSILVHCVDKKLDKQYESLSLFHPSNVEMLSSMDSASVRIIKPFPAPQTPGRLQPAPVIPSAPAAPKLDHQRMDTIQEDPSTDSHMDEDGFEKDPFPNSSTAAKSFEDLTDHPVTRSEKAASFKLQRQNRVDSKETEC
MPTP inh: mitochondrial permeability transition pore inhibitors, primary screen, biochemical, isolated mouse mitochondria, absorbance | Ca2+ swelling absorbance, 30 min | inhibition, % at 10 µM | 1.4% of 360,000 active | AID 602449, 2012;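 active = inhibition of 50% or more, scaled per plate between neutral and stimulator controls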
Pemphigus Ab inh: inhibitors of pemphigus antibody binding to DSG3, primary screen, biochemical, bead-based, flow cytometry, scFv-GFP; DSG3-coupled beads, scFv-anti-DSG3-GFP binding; hits give low values; binding (percent of control), % at 10 µM; 0.48% of 310,000 active;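 active = binding more than 3 SD below its plate's average and above zero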;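 note: hits lower antibody fragment binding to DSG3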
proKLK7 act: proKLK7 zymogen activators, primary screen, biochemical, fluorescence intensity; Kallikrein-7 (Homo sapiens), P49862; purified proKLK7, EDANS-DABCYL substrate fluorescence; 100% is mature enzyme control, 0% vehicle; activation, % at 7 µM; 0.9% of 370,000 active;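 active = activation above the mean of all tested compounds plus 3 SD, computed per campaign excluding outliers beyond control limits, cut at about 13% in these data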
ADAM10 inh: human ADAM10 inhibitors, primary screen, biochemical, QFRET, HTS; 0.62% of 370,000 active; recombinant ADAM10, EDANS/DABCYL FRET peptide cleavage, 3 h; inhibition, % at 7 µM; Disintegrin and metalloproteinase domain-containing protein 10 (Homo sapiens), O14672; AID 720582, 2013;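 active = inhibition above a per-campaign cutoff equal to the mean of compounds falling between control-based bounds plus 3 SD, cut at about 20% in these data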
rCAG binder: binders of r(CAG) RNA repeats, primary screen, biochemical, fluorescence. inhibition, % at 3 µM. r(CAG) RNA repeat, TO-PRO-1 dye displacement fluorescence. 1.3% of 370,000 active;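 active = inhibition above the plate cutoff, the mean of all test compounds on that plate plus 3 SD, cut at about 35% in these data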;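 note: higher means more dye released from RNA so lower well fluorescence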
MPTP counter: fluorescence retest of MPTP screen hits in isolated mitochondria, single concentration. AID 624504, 2012. shares compounds with MPTP inh. 78% of 5,000 active. membrane potential, Rhodamine 123 fluorescence. inhibition, % at 10 µM; in the data active = inhibition above about 22%
MPTP swell DR: mitochondrial permeability transition pore inhibitors, dose response, biochemical, absorbance, uHTS hits; isolated mitochondria swelling; shares compounds with MPTP inh; 58% of 780 active; IC50, µM; in the data active = IC50 below about 20 µM
MPTP cs DR: fluorescent counter-screen in isolated mitochondria, dose response, counter-screen for MPTP inhibitor project, biochemical, fluorescence, uHTS hits; shares compounds with MPTP inh; isolated mitochondria counterscreen, fluorescence read-out; 49% of 780 active; IC50, µM; in the data active = IC50 below about 80 µM
Each line names hits and unclear results; the compound was inactive in the other large screens (follow-up assays come after a bar, where shown). Most compounds without a hit are left out; they make up all but 4.7% or so of the library.

CCN(C(=O)COC(=O)c1ccc(Sc2ncn[nH]2)c([N+](=O)[O-])c1)c1ccccc1	none (no result: MPTP inh, Pemphigus Ab inh)
Cc1ccc(Oc2ccc(NC(=O)Cn3ccsc3=N)cc2)cc1	MPTP inh 89 | MPTP counter inactive | MPTP swell DR 6.3 | MPTP cs DR inactive
O=C(CSCc1ccc(Cl)cc1)Nc1ccc(S(=O)(=O)N2CCCCCC2)cc1	MPTP inh 53 | MPTP counter 80
Brc1ccc(CNc2ccc3ncccc3c2)cc1	MPTP inh 92 | MPTP counter 86
Fc1cccc(NC(=S)NCCc2ccccc2)c1	MPTP inh 71 | MPTP counter 87
OCCN1CCN(CC(O)COc2ccc(C34CC5CC(CC(C5)C3)C4)cc2)CC1 (stereo not drawn)	MPTP inh 91 | MPTP counter inactive | MPTP swell DR 4.1 | MPTP cs DR 55
COc1cccc(Cn2cc(COC(=O)N3CCCC3)nn2)c1	none (no result: MPTP inh, Pemphigus Ab inh)
CCN1/C(=C/c2ccc3cccc(C)c3[n+]2CC)Sc2ccccc21	MPTP inh 101.4 | MPTP counter 89.2
Cc1ccc(NC(=S)Nc2nc(CC(=O)Nc3ccccc3)cs2)cc1	MPTP inh 77.7 | MPTP counter 83.9
Cn1c(CC(O)c2nc3ccccc3n2C)nc2ccccc21 (stereo not drawn)	none
CON(C)C(=O)C(C)(C)CC#CCN(CC#Cc1ccccc1)S(=O)(=O)c1ccc(C)cc1	none (no result: MPTP inh, Pemphigus Ab inh)
CC(=O)NC(NC(=S)Nc1ccc(S(N)(=O)=O)cc1)C(Cl)(Cl)Cl (stereo not drawn)	none
Cc1cc(C)c(NC(=O)/C(C#N)=C/c2ccc(OCc3ccc(F)cc3)cc2)c(C)c1	MPTP inh 85 | MPTP counter 22
CCC(O)C1CCN(C(=O)c2cc(COc3ccc(F)cc3F)on2)CC1 (stereo not drawn)	none
CCn1ncc2c(=O)c(C(=O)c3ccccc3)c[nH]c21	none (no result: MPTP inh, Pemphigus Ab inh)
N#C/C(=C(/O)CN1CCN(c2ccccc2F)CC1)c1nc(-c2ccc(Cl)cc2)cs1	MPTP inh 58, Pemphigus Ab inh 60 | MPTP counter 71
C=CCn1c(-c2ccc(S(=O)(=O)N3CCOCC3)cc2)csc1=Nc1ccccc1	MPTP inh 57.8 | MPTP counter 100.2
CCOC(=O)c1cc(-c2ccccc2)sc1NC(=O)C(C)OC(=O)c1cccnc1OCC (stereo not drawn)	MPTP inh 68 | MPTP counter inactive | MPTP swell DR inactive | MPTP cs DR inactive
CCOC(=O)c1ccc(NC(=O)Nc2ccon2)cc1	MPTP inh 50 | MPTP counter 65
Cc1ccc(-c2csc(/C(C#N)=C(\O)CCl)n2)cc1	MPTP inh 91, rCAG binder 35 | MPTP counter 64
COC(=O)Cc1nnn2c1[C@H](C)[C@@H](OC)c1ccccc1-2	none (no result: MPTP inh, Pemphigus Ab inh)
COc1ccc(NC(=O)Nc2ccc(F)c(Cl)c2)cc1	MPTP inh 87 | MPTP counter 85
Cc1ccc(OCCNC(=O)c2cc(C(=O)NCCOc3ccc(C)cc3)cc([N+](=O)[O-])c2)cc1	MPTP inh 74 | MPTP counter 83
CCN(CC)CCn1c(=N)n(CC(O)COc2ccccc2)c2ccccc21 (stereo not drawn)	none
O=C(N[C@H](Cc1ccccc1)C(=O)NCC1CCCO1)[C@H]1O[C@@H](n2ccc(=O)[nH]c2=O)[C@H](O)[C@@H]1O (stereo partly drawn)	none (no result: MPTP inh, Pemphigus Ab inh)
O=C(NCCc1ccccc1)c1ccc2nc(-c3ccco3)c(-c3ccco3)nc2c1	none (no result: ADAM17 inh, Pemphigus Ab inh, proKLK7 act, ADAM10 inh, rCAG binder)
O=C(C(=O)N1CCN(C(=O)Cc2ccccc2)CC1)c1cccc(C(F)(F)F)c1	none (no result: MPTP inh, Pemphigus Ab inh)
CCCCCCCCCCS(=O)(=O)N/N=C/c1ccc(O)cc1	MPTP inh 79 | MPTP counter 56
Cc1c(C(C)C)c(=O)n(-c2ccc(S(=O)(=O)NCc3ccccc3)cc2)n1C	MPTP inh 96 | MPTP counter 83
CCCc1cc(O)c2c(C)cc(=O)oc2c1	MPTP inh 82 | MPTP counter 87
Cc1ccc2sc(N(CCCN(C)C)C(=O)c3ccc(S(=O)(=O)N4CCCCCC4)cc3)nc2c1C	MPTP inh 58.0 | MPTP counter inactive | MPTP swell DR inactive | MPTP cs DR 63.9
CC(C)(C)OC(=O)N1CCC[C@@H]1C(=O)NCc1ccccc1	none (no result: MPTP inh, Pemphigus Ab inh)
CC(=O)Nc1cc([N+](=O)[O-])ccc1N1CCOCC1	none
CC1=C(C(=O)N(C)C)CC(CC(=O)NCc2cccc3ccccc23)C(=O)N1CCC1=CCCCC1 (stereo not drawn)	none
CC(C)C(=O)Nc1ccc(-c2nnc(-c3ccccc3)o2)cc1	none
COc1ccc(CN(C)Cc2nc(Cc3cccc(F)c3)no2)c2cccnc12	MPTP inh 73 | MPTP counter 83
CCOC(=O)c1nn(-c2ccc(F)cc2)c(=O)cc1OCC(=O)Nc1ccc(OCC)cc1	none
c1ccc(-[n+]2nc(Nc3cccc4ccccc34)sc2-c2c3ccccc3cc3ccccc23)cc1	MPTP inh 98 (no result: ADAM17 inh, proKLK7 act, ADAM10 inh, rCAG binder) | MPTP counter 93
CCN(CC)C(=O)Nc1cnc2ccccc2c1	none
CCOC(=O)C1=CCN(S(=O)(=O)c2ccccc2F)C1c1ccc(Br)cc1 (stereo not drawn)	none (no result: MPTP inh, Pemphigus Ab inh)
O=C(c1cccc(S(=O)(=O)N2CCN(c3ccccc3)CC2)c1)N1CCCC(C(F)(F)F)C1 (stereo not drawn)	MPTP inh 68 | MPTP counter 71
OC(CNCC1CCCO1)Cn1c2ccc(Cl)cc2c2cc(Cl)ccc21 (stereo not drawn)	none
CCSc1nsc(NC(=O)Nc2ccccc2Cl)n1	MPTP inh 63 | MPTP counter 90
CC1(C)CC(=O)C(C2C3=C(CC(C)(C)CC3=O)Oc3c(Br)cc(Br)cc32)=C(O)C1 (stereo not drawn)	MPTP inh 82.0 | MPTP counter 94.7
COc1cccc(NC(=O)Nc2ccccc2SC)c1	none
O=C(O)COc1ccc(-c2nnn(CC(=O)O)n2)cc1	none
Cc1cccc(NC(=O)NC(C)CCc2ccccc2)c1 (stereo not drawn)	MPTP inh 64 | MPTP counter 73
CC(C)C[C@@H]1Cc2[nH][nH]c(=O)c2[C@H](C(C)C)O1	none (no result: Pemphigus Ab inh)
COc1cc2c(cc1OC)CN(C(=O)CSc1ccc(F)cc1)CC2	none
CCOc1cccc2cc(-c3nnc(NCc4ccco4)s3)c(=O)oc12	none

Bioassay records: PubChem, several laboratories
